Calb FLC = affects C. albicans growth with fluconazole. C. albicans CaCi-2 (fluconazole-resistant clinical isolate) + fluconazole, Alamar Blue growth, 48 h. growth inhibition, % (test concentration not listed). 300,000 tested, 0.57% active. AID 1979;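 active = growth inhibition above about 58% in most replicates, limit read from the data, passing the limit was not always enough; inconclusive = exactly half the replicates above a set limit; inactive = most replicates below a set limit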;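 also: all wells also contain fluconazole at 8 µg/ml as a sub-toxic cotreatment; 0% = median of DMSO wells and 100% = median of geldanamycin control wells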
PP1 counter = counter-screen for PP5 inhibitors: inhibitors of human PP1-alpha; P62136; purified PP1alpha, OMFP fluorescence; inhibition, % at 6.7 µM; 320,000 tested, 0.9% active;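 active = inhibition above the mean inhibition of all tested compounds plus 3 SD, computed separately for each screening campaign, cut at about 15% in these data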
Mdm2 MdmX PPI = human Mdm2/MdmX binding inhibition. O15151+Q00987. SaOS-2 split-luciferase Mdm2/MdmX complementation, luminescence. inhibition, % at 8 µM. 330,000 tested, 3% active. AID 485346;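 active = inhibition of at least 50% at 8 µM in the primary screen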
Target sequence (O15151 whole entry, looked up): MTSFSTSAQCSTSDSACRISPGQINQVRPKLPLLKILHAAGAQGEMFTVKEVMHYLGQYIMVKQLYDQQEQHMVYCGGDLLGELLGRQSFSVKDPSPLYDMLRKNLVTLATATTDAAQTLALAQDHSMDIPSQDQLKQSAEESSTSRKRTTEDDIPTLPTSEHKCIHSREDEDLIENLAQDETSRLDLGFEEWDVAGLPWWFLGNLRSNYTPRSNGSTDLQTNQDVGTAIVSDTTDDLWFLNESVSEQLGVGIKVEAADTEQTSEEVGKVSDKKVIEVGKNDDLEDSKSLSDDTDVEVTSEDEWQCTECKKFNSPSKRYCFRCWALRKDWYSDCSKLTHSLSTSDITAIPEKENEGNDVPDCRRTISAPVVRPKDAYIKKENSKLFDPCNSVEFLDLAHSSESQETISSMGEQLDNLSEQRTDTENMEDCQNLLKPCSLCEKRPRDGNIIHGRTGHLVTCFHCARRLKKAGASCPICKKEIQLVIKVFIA
Target sequence (Q00987 whole entry, looked up): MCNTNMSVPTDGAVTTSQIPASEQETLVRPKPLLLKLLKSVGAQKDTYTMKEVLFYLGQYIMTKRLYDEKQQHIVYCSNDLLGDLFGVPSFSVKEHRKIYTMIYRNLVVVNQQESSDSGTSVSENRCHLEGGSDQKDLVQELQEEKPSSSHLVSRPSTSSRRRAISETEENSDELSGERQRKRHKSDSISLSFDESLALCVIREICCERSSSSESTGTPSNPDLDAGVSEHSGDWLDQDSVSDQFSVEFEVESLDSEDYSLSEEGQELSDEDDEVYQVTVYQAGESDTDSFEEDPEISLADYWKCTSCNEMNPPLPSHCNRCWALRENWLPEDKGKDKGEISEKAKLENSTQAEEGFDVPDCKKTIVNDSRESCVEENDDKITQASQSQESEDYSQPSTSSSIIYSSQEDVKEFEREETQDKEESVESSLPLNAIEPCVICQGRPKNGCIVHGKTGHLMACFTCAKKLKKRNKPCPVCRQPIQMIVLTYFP
PP5 inh = blocks human protein phosphatase 5 activity. P53041. purified PP5c, OMFP substrate fluorescence. inhibition, % at 6.7 µM. 320,000 tested, 0.18% active. AID 1987;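 active = inhibition above the campaign's mean inhibition across all tested compounds plus 3 SD, cut at about 9.5% in these data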;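 also: 0% = DMSO only and 100% = 100 µM cantharidin control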
Beta cell apopt = beta cell apoptosis inhibition. 300,000 tested, 0.8% active. protection from apoptosis, % (no concentration beside the values). AID 435005. INS-1E cytokine-induced death, ATP luminescence, 48 h; percent of positive-control rescue, neutral wells zero;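 active = Every replicate reaches about 75%, or at least half do and their mean reaches it too, limit read from the data; inconclusive = At least half of replicates reach the limit but their mean does not; inactive = Under half of replicates reach the limit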;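 also: 0% = cytokine-treated negative control wells and 100% = positive control rescue; higher means more ATP so stronger rescue from cytokine killing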
CSC inhib = blocks cancer stem cells; cancer stem cell-like cells viability, luminescence; inhibition, % at 7.5 µM; 300,000 tested, 1.1% active; in the data active = inhibition above about 75%; inconclusive = no clear call, values can overlap the other calls; tested in HMLE shEcad cells
The depositor's hits bear a star; u = inconclusive; x = not tested or not shown. Rows were chosen to be rich in hits. Some 4.9% of all compounds tested hit in one or more screens of this group.

SMILES	Calb FLC	PP1 counter	Mdm2 MdmX PPI	PP5 inh	Beta cell apopt	CSC inhib
CC(C)(C)C1CCc2c(sc(NC(=O)CSc3ncn[nH]3)c2C#N)C1 (configuration not stated)	-5	7	32	6	16	93*
CCC(C)n1c(-c2cccs2)nc2nc3ccccc3nc21 (configuration not stated)	35	1	20	3	4	64*
Cc1cccc(-c2nc(Nc3cccc(O)c3)c3ccccc3n2)c1	14	-1	15	7	-5	81*
COc1ccc(NS(=O)(=O)c2cccc(C(=O)N/N=C/c3ccc4c(c3)OCCO4)c2)cc1	-10	17*	-16	1	-15	-3
CC1(C)Cc2c(C#N)c(N3CCN(C(=O)c4ccccc4)CC3)nc(-c3ccco3)c2CS1	x	16*	16	1	-6	-18
C/C(=N/NC(=O)c1cc(O)c(O)c(O)c1)c1ccc([N+](=O)[O-])cc1	91*	x	x	x	x	x
CCOc1ccc(NC(=O)c2ccc(OC)cc2)cc1	-9	0	-50	2	0	-4
O=C(CSc1nnc(SCc2cccc3ccccc23)s1)N/N=C/C=C/c1ccccc1[N+](=O)[O-]	-5	16*	-1	1	-5	21
Cc1ccc2cc(C3C(C#N)=C(N)Oc4c3ccc3cccnc43)c(=O)[nH]c2c1 (configuration not stated)	87*	13	22	3	88*	70
O=C(Nc1cc(Sc2ccccn2)cc([N+](=O)[O-])c1)c1ccc([N+](=O)[O-])cc1	-7	16*	33	5	x	6
CCN1CCN(Cc2ccc(NC(=O)c3cc(NC(=O)c4ccc5n[nH]nc5c4)cc(OC)c3)cc2C(F)(F)F)CC1	5	3	-20	2	-2	-7
Cc1cc(C(=O)O)ccc1-n1c(C)ccc1C	4	27*	16	4	-1	9
O=C(Nc1nnc(SCc2ccc(F)cc2)s1)c1cccnc1Cl	1	1	31	-1	-5	6
CCOc1cc(/C=N/NC(=O)c2cccnc2)ccc1OCC(N)=O	107*	-4	-1	-3	1	-15
C#CCOCCOCCOCCNc1nc(N2CCOCC2)nc(N2CCN(C(=O)[C@H](Cc3cc4ccccc4[nH]3)n3cc([C@@H](N)Cc4ccc(O)cc4)nn3)CC2)n1	3	-2	24	0	4	-16
Fc1ccc(NC(=S)Nc2ccc(Cl)cc2Cl)cc1	-27	4	10	0	-3	3
Cc1ccc(/C=C2\CCC3=C2OC(N)=C(C#N)C3c2ccc(C)cc2)cc1 (configuration not stated)	0	10	20	0	4	9
Cc1cccc(C(=O)OCC(=O)c2ccc3c(c2)OCO3)c1O	-10	-1	-141	3	x	-9
C=CCn1c(SCC#N)nc2sc(CC)cc2c1=O	-14	-2	11	-1	-5	x
CC(=O)c1ccccc1OC(=O)COc1ccc(Cl)cc1C	-12	-3	17	3	x	1
O=C(CCN1C(=O)/C(=C/c2ccc(F)cc2)SC1=S)NC1C=CS(=O)(=O)C1 (configuration not stated)	-6	0	17	-1	-18	23
C(=C\CSc1nnnn1-c1ccccc1)/CSc1nnnn1-c1ccccc1	-8	6	15	0	-2	-16
Cc1ccc(OCCN2CCN(c3ncnc4sc(C)c(C)c34)CC2)cc1	-21	6	8	6	114*	41
CC(=O)c1ccc(NC(=S)NCc2cccnc2)cc1	6	-3	11	0	100*	20
O=[N+]([O-])c1ccc(CP(=O)(c2ccccc2)c2ccccc2)cc1	4	x	-4	x	22	81*
SMILES	Calb FLC	PP1 counter	Mdm2 MdmX PPI	PP5 inh	Beta cell apopt	CSC inhib
N=c1ccn(Cc2ccc(Cl)cc2Cl)cc1	-2	-3	17	-1	103*	2
CC(Nc1nc(-c2ccccc2O)nc2ccccc12)c1ccccc1 (configuration not stated)	7	1	37	3	8	59
CN(C)c1ccc(C(=O)NC2(N3CCC3=O)CCCC2)cc1	-1	3	7	1	-1	0
c1nc(NCc2ccc3c(c2)OCO3)c2cc(-c3ccc4c(c3)OCCO4)ccc2n1	x	x	27	x	99*	x
O=C1CS/C(=N\C(=O)N2c3ccccc3Sc3ccccc32)N1	95*	3	7	1	-10	25
O=C(COC(=O)c1cnccn1)c1ccc(C2CCCCC2)cc1	-3	-2	20	1	1	-7
COc1ccc(CCNS(=O)(=O)c2ccc(N3CCCC3=O)cc2)cc1	-3	-1	13	-1	3	-16
Cc1ccc(NC(=O)c2cc(S(=O)(=O)NCCC3=CCCCC3)ccc2F)cc1	-8	6	8	2	105*	x
COc1ccc(NC(=O)c2ccccc2NC(=O)CSc2ccccc2)cc1	-15	1	3	2	8	-1
COCCN(CC1CCCN(C2Cc3ccccc3C2)C1)C(=O)CSC (configuration not stated)	-3	3	9	4	x	-3
CCCN(C(=O)Cn1ncc2c(=O)oc3ccccc3c21)c1cccc(C)c1	10	2	6	3	-1	16
Cc1cc(N2CCOCC2)n2ncc(-c3ccccc3)c2n1	-14	0	39	2	100*	-5
COc1ccc(C(=O)Nc2nnc(CC(=O)N/N=C/c3ccc(O)cc3O)s2)cc1	36	15	-6	1	-3	43
CCc1cc[n+](C2=C([O-])c3ccccc3C(=O)/C2=N\S(=O)(=O)c2cccs2)cc1	-7	0	29	3	106*	3
COc1cc(OC)cc(-c2cc3ccc(OC)cc3cn2)c1	x	-1	-147	2	36	94*
CC(C)(C)N1CC23C=CC(C[C@@H]2C1=O)O3 (some centres not stated)	-8	-3	-30	0	-1	-17
CN(C)S(=O)(=O)c1ccc(NC(=O)COC(=O)CC2CC3CCC2C3)cc1 (configuration not stated)	16	3	-3	1	-30	-3
CC(Sc1ccc(Cl)cc1)C(=O)NCc1ccc2c(c1)OCO2 (configuration not stated)	97*	0	20	1	2	-19
